Methyltransferases: Primary Screen for Target Class Profiling of Small Molecule Inhibitors of Methyltransferases. purified enzyme, MTase-Glo SAH luminescence; hits give low values. calls only at 40 µM. 25,000 tested, 3.9% active. AID 1745853, 2022; call rule not given here
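Each enzyme was reacted with SAM and its substrate, with compounds tested once at 40 uM; SAH formed was read by MTase-Glo luminescence.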
* = called active by the depositor; i = inactive; + = active, no number; ! = not active in a repeat. The sample as a whole holds a higher share of hits than the screen did. % is set by controls: 0 for no effect and ±100 for the full control effect.

SMILES	Methyltransferases
CCOC(=O)c1cnc2ccc(-c3cncc(NS(=O)(=O)c4ccccc4)c3)cn12	+
CCCNC(=O)CCn1ccc2cc(S(=O)(=O)N3CCCC3)ccc21	i
O=C(Nc1ccccc1Cl)c1cnc2ccc(C3CCNCC3)cn12	i
CC(CCc1ccccc1)N1C(=O)c2cc3occc3n2CC1(C)C(=O)NC1CCCCCCC1 (stereo not drawn)	i
CCOC(=O)c1c(NC(=O)N2CCn3c(C)ccc3C2CC)sc2c1CCCC2 (stereo not drawn)	i
NC(N)=NC(=O)c1cnn(-c2cccc3ncccc23)c1C1CC1	+
COc1ccc(NC(=O)Cn2nc3n(Cc4ccc(F)cc4)c(=O)c4ccccc4n3c2=O)cc1OC	i
NS(=O)(=O)c1ccc(Nc2nc(OCC3CCCCC3)c3[nH]cnc3n2)cc1	+
CC(C)OCCCn1c(=O)c2cc(Cl)ccc2n2c(SCc3ccc(Cl)cc3)nnc12	i
O=C1NC(=O)C(c2c[nH]c3ccccc23)=C1c1c[nH]c2ccccc12	+
CC1(C(=O)NCc2ccccc2)Cn2nc(-c3ccccc3)cc2C(=O)N1Cc1cccc(Br)c1 (stereo not drawn)	i
COC(=O)C1=CO[C@@H](O[C@@H]2O[C@H](CO[C@@H]3O[C@H](COC(=O)/C=C/c4cc(OC)c(O)c(OC)c4)[C@@H](O)[C@H](O)[C@H]3O)[C@@H](O)[C@H](O)[C@H]2O)[C@@H]2C(CO)=CC[C@H]12	+
CCOc1ccc(C2c3cccn3-c3sc4c(c3CN2C(=O)Nc2cc(F)ccc2F)CCCC4)cc1 (stereo not drawn)	i
CN(C)C/C=C(/c1ccc(Br)cc1)c1cccnc1	+
CCc1cc(=O)n(CC(=O)Nc2ccccc2OC)c(N2CCOCC2)n1	i
O=S(=O)(c1ccccc1)c1nnn2c1nc(NC1CCN(Cc3ccccc3)CC1)c1cc(Cl)ccc12	i
COc1ccc(OC)c(-c2ccc(NC(=O)c3ccncc3F)cc2)c1	i
Cc1ccc(S(=O)(=O)c2nnn3c2nc(NC2CC2)c2cc(Cl)ccc23)cc1C	i
COc1ccc(-c2cc3n(n2)CC(C)(C(=O)NCc2ccccc2)N(Cc2ccc(C)cc2)C3=O)cc1 (stereo not drawn)	i
COc1ccc(C(=O)Cn2nc3n(Cc4ccc(F)cc4)c(=O)c4ccccc4n3c2=O)cc1OC	i
Cc1ccc(N2C(=O)c3cc4occc4n3CC2(C)C(=O)NC2CCCC(C)C2C)cc1 (stereo not drawn)	i
O=C1COc2ccc(N3CCOCC3)nc2CN1Cc1ccc(F)cc1	i
Clc1ccc(C(Cn2ccnc2)OCc2c(Cl)cccc2Cl)c(Cl)c1 (stereo not drawn)	+
CC1(C(=O)NC2CCCC2)Cn2c(cc3sccc32)C(=O)N1Cc1ccccc1F (stereo not drawn)	i
COC(=O)CC1OC(C)C2=C(O)c3c(O)cccc3C(=O)C23OC13 (stereo not drawn)	+
SMILES	Methyltransferases
CCCN1CCN(CCCNC(=O)c2cc3n(n2)CC(C)(C(=O)NCc2ccccc2)N(C)C3=O)CC1 (stereo not drawn)	i
CCCCN1C(=O)c2cc(C(=O)NCCc3ccccc3)nn2CC1(C)C(=O)NC1CCCC1 (stereo not drawn)	i
CS(=O)(=O)Nc1ccc2oc3c(OC(F)F)ccc(C(=O)Nc4c(Cl)cncc4Cl)c3c2c1	+
CCOC(=O)Cc1ccc(NC(=O)N2Cc3c(sc4c3CCCC4)-n3cccc3C2c2cccc(F)c2)cc1 (stereo not drawn)	i
Cc1cc(Cl)ccc1NC(=O)c1ncn2c1C(=O)N(C1CC1)C(C)(C(=O)NC1CCCC1)C2 (stereo not drawn)	i
CCCn1c(=O)c2ccccc2n2c(SCC(=O)NCc3ccccc3)nnc12	i
O=C(c1ccccc1)c1c(O)cc(O)cc1O[C@@H]1O[C@H](CO)[C@@H](O)[C@H](O)[C@H]1O	+
CC(CCC1C(C(=O)O)=CC(=O)CC1(C)C)O[C@@H]1O[C@H](CO)[C@@H](O)[C@H](O)[C@H]1O (stereo partly drawn)	+
CC(CCc1ccccc1)N1C(=O)c2cc3sccc3n2CC1(C)C(=O)NC1CCCCC1 (stereo not drawn)	i
COc1cc(OC)cc(C(=O)NCC2CCCN(Cc3cc4ccccc4o3)C2)c1 (stereo not drawn)	i
CCOc1ccccc1CNC(=O)c1cc2n(n1)CC(C)(C(=O)NC1CCCC1)N(CC)C2=O (stereo not drawn)	i
O=C(O)CNC(=O)CNC(=O)CNC(=O)CSC(=O)c1ccccc1	i
Cc1noc(C)c1CCNC(=O)c1cc2n(n1)CC(C)(C(=O)NCc1ccc(F)cc1)N(C)C2=O (stereo not drawn)	i
CC1(C(=O)NC2CCCCCCC2)Cn2c(cc3sccc32)C(=O)N1C1CCCCC1 (stereo not drawn)	i
Cc1ccc2nc(N)[nH]c(=O)c2c1Sc1ccncc1	+
COc1cccc(CNc2nc3c(S(=O)(=O)c4ccc(Cl)cc4)nnn3c3ccccc23)c1	i
COc1ccc(NC(=O)c2cc3c(s2)CN(C2CCCC2)C3)c(OC)c1	i
O=C(Cc1ccc(-c2ccccc2)cc1)NC1CCC1	i
COc1ccccc1CNc1nc2c(-c3ccc(Cl)cc3)nnn2c2ccccc12	i
CC1CCC2(C(=O)OC3OC(CO)C(O)C(O)C3O)CCC3(C)C(=CCC4C5(C)CCC(O)C(C)(CO)C5CCC43C)C2C1(C)O (stereo not drawn)	i
Cc1cc(O)c2c(c1)C(=O)c1cc(O)cc(O)c1C2=O	+
Cc1cc2c(cc3n2CC(C)(C(=O)NC2CCCCCC2)N(C2CCCCC2)C3=O)o1 (stereo not drawn)	i
CN(c1ccccc1CNc1nc(Nc2ccc3c(c2)CC(=O)N3)ncc1C(F)(F)F)S(C)(=O)=O	+
CC1(C(=O)NC2CCCCCC2)Cn2c(ccc2-c2ccccc2)C(=O)N1Cc1ccc(F)cc1 (stereo not drawn)	i
C=C1CC2OC(=O)C(=C)C2C(OC(=O)/C(C)=C\C)CC2(C)OC1=CC2=O (stereo not drawn)	i
SMILES	Methyltransferases
CCCCOc1ccc(C(=O)Nc2ccc(F)cc2F)cc1	i
Cc1ccc(CN2C(=O)c3ccccc3CC2(C)C(=O)NCc2ccccc2)cc1 (stereo not drawn)	i
COc1cccc(NS(=O)(=O)c2cc3[nH]c(=O)[nH]c3cc2C)c1	i
Cc1c[nH]c2ncnc(N3CCC(CN)(C(=O)Nc4cccc(OC(=O)N(C)C)c4)CC3)c12	+
Cc1ccc(C)c(N2CCN(C(=O)c3ccc4c(=O)[nH]c5c(C(=O)NC(C)C)sc(=S)n5c4c3)CC2)c1	+
CC(CNc1nc2c(-c3ccccc3)nnn2c2ccccc12)c1ccccc1 (stereo not drawn)	i
CC1(C(=O)NC2CCCCCC2)Cn2nc(-c3cccs3)cc2C(=O)N1c1ccc(F)cc1 (stereo not drawn)	i
COc1ccc(CN2C(=O)c3ccc(-c4ccco4)n3CC2(C)C(=O)NC2CCCCC2)c(OC)c1OC (stereo not drawn)	i
CC1(C(=O)NCc2ccccc2)Cn2c(cc3occc32)C(=O)N1Cc1ccc(Cl)cc1 (stereo not drawn)	i
Cn1c(=O)c2ccc(C(=O)NC3CCCC3)cc2n2c(=O)n(CC(=O)Nc3cccc(F)c3)nc12	i

Assay outcomes (PubChem)
